1 sequence from publication PMC7862700, “An all-to-all approach to the identification of sequence-specific readers for epigenetic DNA modifications on cytosine” can be followed below.

What all share (assay): DAPPL (digital affinity profiling via proximity ligation, sequencing); 10 mM Tris-HCl pH 7.5, 50 mM NaCl, 1 mM DTT, 4% glycerol, room temperature, 30 min; GST-TFs on glutathione beads, 16-mer random dsDNA library, 0.1% formaldehyde crosslink after washing; high values mean tight binding
The target of one test is T1, FLI1 (Homo sapiens, UniProt Q01543 1-452).
T1 sequence: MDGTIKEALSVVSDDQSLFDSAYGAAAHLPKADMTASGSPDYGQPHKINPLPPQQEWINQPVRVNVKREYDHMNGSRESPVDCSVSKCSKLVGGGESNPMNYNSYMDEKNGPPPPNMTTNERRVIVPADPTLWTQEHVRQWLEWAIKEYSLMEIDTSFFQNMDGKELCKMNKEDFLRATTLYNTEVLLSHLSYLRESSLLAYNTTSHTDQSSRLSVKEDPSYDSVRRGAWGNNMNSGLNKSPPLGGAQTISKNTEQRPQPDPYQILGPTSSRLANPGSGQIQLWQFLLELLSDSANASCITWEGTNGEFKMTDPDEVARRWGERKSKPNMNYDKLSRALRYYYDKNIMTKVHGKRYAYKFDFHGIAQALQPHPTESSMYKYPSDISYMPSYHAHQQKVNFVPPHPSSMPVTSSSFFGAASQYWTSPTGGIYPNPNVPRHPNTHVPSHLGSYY
Particulars: protein: recombinant; tags: N-terminal GST; dsDNA, one strand shown. The procedure, abridged:
(§1)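 Pools were built from human transcription factors expressed in yeast as GST fusions, captured on glutathione beads and DNA-barcoded, along with a tag-only sample. Incubation with 200 nmole of a 16-mer random double-stranded DNA library lasted 30 min at room temperature in Tris/NaCl/DTT/glycerol buffer, and was followed by washing, 0.1% formaldehyde crosslinking, proximity ligation, PCR amplification and Illumina NextSeq500 sequencing. Binding signal is the quotient of each hexamer's read frequency for a factor and its frequency for the tag-only sample.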

The target of another test is T2, ELK1 (Homo sapiens, UniProt P19419 1-428).
T2 sequence: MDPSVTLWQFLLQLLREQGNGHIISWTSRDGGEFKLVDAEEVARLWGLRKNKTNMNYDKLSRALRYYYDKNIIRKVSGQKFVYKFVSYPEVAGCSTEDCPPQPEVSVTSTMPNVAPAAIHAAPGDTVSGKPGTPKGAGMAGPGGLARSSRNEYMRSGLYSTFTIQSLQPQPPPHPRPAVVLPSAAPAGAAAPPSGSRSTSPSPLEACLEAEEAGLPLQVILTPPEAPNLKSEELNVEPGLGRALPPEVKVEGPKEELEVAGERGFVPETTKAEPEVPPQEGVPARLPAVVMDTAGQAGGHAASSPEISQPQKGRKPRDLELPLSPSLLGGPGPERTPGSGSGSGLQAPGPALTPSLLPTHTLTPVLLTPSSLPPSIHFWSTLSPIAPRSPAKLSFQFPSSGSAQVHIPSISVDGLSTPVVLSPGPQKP
The note with it: protein: recombinant; tags: N-terminal GST; dsDNA, one strand shown. The gist of the method: as §1

The target of the next test is T3, GABPA (Homo sapiens, UniProt Q06546 1-454).
T3 sequence: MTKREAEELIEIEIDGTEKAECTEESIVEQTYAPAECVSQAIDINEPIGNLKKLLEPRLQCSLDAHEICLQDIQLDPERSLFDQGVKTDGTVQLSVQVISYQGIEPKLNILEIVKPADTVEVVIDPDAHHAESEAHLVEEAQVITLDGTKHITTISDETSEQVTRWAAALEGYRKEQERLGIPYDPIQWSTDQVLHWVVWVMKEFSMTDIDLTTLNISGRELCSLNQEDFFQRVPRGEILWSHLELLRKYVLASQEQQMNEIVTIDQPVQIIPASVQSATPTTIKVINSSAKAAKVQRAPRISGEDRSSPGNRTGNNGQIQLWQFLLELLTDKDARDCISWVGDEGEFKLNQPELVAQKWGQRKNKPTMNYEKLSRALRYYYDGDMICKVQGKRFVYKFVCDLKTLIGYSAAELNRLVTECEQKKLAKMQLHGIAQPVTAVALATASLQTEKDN
Particulars: protein: recombinant; tags: N-terminal GST; dsDNA, one strand shown. The gist of the method:
as §1

The next test addresses T4, ERG (Homo sapiens, UniProt P11308 1-479).
T4 sequence: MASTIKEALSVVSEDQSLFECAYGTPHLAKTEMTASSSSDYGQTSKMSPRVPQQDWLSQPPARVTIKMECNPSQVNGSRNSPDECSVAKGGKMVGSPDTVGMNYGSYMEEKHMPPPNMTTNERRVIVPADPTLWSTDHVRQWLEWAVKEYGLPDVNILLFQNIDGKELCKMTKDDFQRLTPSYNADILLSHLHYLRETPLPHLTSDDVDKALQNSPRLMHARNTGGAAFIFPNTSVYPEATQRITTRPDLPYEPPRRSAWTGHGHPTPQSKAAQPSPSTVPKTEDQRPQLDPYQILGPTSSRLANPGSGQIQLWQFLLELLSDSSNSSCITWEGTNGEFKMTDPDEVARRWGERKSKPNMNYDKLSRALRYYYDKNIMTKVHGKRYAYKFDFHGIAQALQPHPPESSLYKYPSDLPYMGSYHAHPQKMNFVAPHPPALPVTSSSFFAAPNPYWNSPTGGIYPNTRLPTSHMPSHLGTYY
The note with it: protein: recombinant; tags: N-terminal GST; dsDNA, one strand shown. The gist of the method: as §1

The next test concerns the target ELF1 (Homo sapiens, UniProt P32519 1-619). Particulars: protein: recombinant; tags: N-terminal GST; dsDNA, one strand shown. The gist of the method:
as §1

Another test has as its target T5, EHF (Homo sapiens, UniProt Q9NZC4 1-300).
T5 sequence: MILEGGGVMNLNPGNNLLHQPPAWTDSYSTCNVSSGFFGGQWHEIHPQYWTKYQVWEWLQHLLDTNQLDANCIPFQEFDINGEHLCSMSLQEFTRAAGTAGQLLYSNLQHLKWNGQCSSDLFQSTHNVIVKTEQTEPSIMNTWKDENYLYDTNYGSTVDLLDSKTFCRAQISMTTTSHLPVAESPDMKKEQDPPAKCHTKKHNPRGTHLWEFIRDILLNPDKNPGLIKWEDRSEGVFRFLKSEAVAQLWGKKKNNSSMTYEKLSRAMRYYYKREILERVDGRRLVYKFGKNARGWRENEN
Particulars: protein: recombinant; tags: N-terminal GST; dsDNA, one strand shown. The procedure, abridged: as §1

The next test deals with SPI1 (Homo sapiens, UniProt P17947 1-270). The note with it: protein: recombinant; tags: N-terminal GST; dsDNA, one strand shown. The procedure, abridged:
as §1

The next test deals with SPIB (Homo sapiens, UniProt Q01892 1-262). Particulars: protein: recombinant; tags: N-terminal GST; dsDNA, one strand shown. The procedure, abridged:
as §1

The target in another test is T6, ELK3 (Homo sapiens, UniProt P41970 1-407).
T6 sequence: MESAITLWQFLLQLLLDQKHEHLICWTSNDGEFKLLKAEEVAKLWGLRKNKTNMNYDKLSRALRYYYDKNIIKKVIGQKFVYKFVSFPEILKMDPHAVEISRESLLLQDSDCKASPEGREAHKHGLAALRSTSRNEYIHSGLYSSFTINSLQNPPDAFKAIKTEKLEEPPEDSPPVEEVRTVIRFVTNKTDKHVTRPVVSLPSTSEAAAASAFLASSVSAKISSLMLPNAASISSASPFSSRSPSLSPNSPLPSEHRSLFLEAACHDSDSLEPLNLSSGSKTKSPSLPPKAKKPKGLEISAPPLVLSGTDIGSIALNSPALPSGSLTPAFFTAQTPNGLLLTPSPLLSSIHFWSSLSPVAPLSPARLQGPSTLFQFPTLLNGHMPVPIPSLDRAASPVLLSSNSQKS
The note with it: protein: recombinant; tags: N-terminal GST; dsDNA, one strand shown. The gist of the method:
as §1

The next test has as its target T7, FEV (Homo sapiens, UniProt Q99581 1-238).
T7 sequence: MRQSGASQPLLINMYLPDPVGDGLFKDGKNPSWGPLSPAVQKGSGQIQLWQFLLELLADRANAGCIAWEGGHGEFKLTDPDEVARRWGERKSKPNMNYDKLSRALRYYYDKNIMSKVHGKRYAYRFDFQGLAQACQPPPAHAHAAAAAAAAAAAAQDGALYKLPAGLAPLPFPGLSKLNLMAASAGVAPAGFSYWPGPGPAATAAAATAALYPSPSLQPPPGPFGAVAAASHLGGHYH
Particulars: protein: recombinant; tags: N-terminal GST; dsDNA, one strand shown. The gist of the method: as §1

The target in the next test is ETV5 (Homo sapiens, UniProt P41161 1-510). The note with it: protein: recombinant; tags: N-terminal GST; dsDNA, one strand shown. The procedure, abridged:
as §1

A further test deals with HSF1 (Homo sapiens, UniProt Q00613 1-529). Particulars: protein: recombinant; tags: N-terminal GST; chain copies: 3; dsDNA, one strand shown. The procedure, abridged:
as §1

In a further test the target is T8, SPIC (Homo sapiens, UniProt Q8N5J4 1-248).
T8 sequence: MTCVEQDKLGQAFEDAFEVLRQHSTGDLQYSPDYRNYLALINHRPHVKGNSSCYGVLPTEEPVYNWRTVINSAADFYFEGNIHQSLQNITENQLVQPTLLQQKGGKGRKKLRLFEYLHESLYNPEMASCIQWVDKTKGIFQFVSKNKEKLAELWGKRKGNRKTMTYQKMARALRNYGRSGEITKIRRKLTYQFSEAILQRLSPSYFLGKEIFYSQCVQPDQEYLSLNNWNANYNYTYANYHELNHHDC
The note with it: protein: recombinant; tags: N-terminal GST; dsDNA, one strand shown. The gist of the method: as §1

In the next test the target is ELF4 (Homo sapiens, UniProt Q99607 1-663). Particulars: protein: recombinant; tags: N-terminal GST; dsDNA, one strand shown. The procedure, abridged: as §1
ELF4, sequence (Q99607 whole entry): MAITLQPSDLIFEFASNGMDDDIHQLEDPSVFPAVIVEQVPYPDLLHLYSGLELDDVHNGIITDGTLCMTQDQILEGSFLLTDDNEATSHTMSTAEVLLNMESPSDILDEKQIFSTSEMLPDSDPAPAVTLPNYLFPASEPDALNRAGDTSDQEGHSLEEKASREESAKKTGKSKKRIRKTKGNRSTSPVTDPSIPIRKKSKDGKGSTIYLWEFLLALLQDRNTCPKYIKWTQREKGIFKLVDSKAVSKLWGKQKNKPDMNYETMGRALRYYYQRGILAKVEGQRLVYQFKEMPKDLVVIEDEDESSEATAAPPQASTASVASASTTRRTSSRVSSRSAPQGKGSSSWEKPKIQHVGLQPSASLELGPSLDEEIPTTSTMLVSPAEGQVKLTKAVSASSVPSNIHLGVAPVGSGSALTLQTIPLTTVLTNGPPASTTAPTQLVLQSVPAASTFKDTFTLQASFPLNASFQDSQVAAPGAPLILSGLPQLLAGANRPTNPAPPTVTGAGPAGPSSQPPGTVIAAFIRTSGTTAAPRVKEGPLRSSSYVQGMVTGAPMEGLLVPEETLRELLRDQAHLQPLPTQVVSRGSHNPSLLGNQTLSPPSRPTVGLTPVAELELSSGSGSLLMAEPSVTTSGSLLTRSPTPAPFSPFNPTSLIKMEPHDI
In the next test the target is T9, ELK4 (Homo sapiens, UniProt P28324-2 1-405).
T9 sequence: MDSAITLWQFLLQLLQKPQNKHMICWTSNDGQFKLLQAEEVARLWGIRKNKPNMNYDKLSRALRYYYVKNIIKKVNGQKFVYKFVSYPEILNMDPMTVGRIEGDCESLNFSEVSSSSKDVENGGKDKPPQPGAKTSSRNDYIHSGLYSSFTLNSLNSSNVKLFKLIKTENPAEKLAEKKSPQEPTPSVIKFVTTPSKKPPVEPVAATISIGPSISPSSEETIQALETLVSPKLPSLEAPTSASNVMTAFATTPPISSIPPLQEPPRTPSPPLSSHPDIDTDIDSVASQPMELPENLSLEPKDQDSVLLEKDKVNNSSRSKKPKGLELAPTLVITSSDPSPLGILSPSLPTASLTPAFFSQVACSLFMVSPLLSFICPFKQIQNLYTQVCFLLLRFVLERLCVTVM
Particulars: protein: recombinant; tags: N-terminal GST; dsDNA, one strand shown. The procedure, abridged: as §1

The target in a further test is T10, ETV2 (Homo sapiens, UniProt O00321 1-342).
T10 sequence: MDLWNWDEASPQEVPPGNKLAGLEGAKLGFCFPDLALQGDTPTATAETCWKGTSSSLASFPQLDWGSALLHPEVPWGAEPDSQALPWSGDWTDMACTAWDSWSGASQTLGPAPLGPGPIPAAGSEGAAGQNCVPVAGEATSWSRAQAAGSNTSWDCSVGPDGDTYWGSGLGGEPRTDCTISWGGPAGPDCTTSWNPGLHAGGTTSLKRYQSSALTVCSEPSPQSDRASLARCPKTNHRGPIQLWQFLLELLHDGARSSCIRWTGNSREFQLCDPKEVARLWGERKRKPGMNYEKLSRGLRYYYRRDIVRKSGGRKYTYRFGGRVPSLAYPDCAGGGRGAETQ
Particulars: protein: recombinant; tags: N-terminal GST; dsDNA, one strand shown. The gist of the method: as §1

A further test addresses T11, ELF3 (Homo sapiens, UniProt P78545 1-371).
T11 sequence: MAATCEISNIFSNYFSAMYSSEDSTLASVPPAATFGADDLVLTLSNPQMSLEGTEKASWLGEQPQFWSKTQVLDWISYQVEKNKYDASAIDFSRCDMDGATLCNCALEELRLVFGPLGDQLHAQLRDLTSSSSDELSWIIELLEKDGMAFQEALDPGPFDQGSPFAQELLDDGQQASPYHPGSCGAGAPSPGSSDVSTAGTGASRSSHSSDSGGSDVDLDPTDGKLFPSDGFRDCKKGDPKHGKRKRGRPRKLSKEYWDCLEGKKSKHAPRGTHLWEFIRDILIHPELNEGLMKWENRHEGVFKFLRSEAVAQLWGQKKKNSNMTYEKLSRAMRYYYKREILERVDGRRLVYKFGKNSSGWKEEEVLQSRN
The note with it: protein: recombinant; tags: N-terminal GST; dsDNA, one strand shown. The gist of the method: as §1

For another test, the target named is CRX (Homo sapiens, UniProt O43186 1-299). Particulars: protein: recombinant; tags: N-terminal GST; dsDNA, one strand shown. The procedure, abridged:
as §1

For the next test, the target named is ETV1 (Homo sapiens, UniProt P50549 1-477). Particulars: protein: recombinant; tags: N-terminal GST; dsDNA, one strand shown. The procedure, abridged:
as §1

ETV5, sequence (P41161 whole entry): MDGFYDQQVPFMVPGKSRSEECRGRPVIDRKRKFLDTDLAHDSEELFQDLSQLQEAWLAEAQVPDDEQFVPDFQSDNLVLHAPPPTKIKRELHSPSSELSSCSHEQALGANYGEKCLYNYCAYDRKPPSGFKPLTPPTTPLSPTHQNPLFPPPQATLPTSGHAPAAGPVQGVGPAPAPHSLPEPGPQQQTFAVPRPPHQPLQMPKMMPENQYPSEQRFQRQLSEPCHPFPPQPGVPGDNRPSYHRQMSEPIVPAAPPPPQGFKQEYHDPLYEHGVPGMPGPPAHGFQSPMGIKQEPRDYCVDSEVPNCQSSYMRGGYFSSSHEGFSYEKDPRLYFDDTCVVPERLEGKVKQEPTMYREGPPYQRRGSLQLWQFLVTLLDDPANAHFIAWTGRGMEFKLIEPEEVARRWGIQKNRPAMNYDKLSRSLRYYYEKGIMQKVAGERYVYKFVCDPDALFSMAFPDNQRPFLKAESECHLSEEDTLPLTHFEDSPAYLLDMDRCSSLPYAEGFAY
ELF1, sequence (P32519 whole entry): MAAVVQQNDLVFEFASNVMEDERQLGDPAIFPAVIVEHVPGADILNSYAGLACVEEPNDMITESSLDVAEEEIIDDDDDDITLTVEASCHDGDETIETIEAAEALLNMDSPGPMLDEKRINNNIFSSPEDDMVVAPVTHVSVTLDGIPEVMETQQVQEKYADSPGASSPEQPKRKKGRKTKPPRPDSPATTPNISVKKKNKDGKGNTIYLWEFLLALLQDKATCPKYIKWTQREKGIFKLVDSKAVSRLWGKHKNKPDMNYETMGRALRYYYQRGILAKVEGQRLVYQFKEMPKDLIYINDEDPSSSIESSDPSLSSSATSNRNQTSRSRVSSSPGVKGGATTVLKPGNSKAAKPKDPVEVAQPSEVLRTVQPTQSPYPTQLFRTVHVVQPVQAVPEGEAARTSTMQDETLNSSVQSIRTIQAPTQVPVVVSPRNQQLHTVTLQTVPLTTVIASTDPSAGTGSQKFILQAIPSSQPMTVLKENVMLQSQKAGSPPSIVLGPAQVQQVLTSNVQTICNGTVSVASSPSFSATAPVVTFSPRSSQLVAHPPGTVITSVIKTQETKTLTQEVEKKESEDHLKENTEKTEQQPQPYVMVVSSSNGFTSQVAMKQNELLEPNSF
HSF1, sequence (Q00613 whole entry): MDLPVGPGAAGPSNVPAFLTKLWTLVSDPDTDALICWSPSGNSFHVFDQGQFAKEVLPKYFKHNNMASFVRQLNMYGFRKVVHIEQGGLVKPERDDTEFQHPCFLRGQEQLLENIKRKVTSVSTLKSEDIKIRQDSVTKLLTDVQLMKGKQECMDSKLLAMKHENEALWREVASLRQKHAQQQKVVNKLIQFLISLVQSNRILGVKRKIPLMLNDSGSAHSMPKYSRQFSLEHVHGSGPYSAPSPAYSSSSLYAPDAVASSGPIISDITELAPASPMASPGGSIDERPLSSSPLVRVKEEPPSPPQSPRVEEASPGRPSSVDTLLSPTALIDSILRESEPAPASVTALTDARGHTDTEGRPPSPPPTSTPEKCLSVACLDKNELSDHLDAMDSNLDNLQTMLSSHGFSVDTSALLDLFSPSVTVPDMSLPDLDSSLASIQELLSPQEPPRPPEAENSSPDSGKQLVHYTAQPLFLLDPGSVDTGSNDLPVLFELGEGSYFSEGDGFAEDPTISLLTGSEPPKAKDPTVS
SPIB, sequence (Q01892 whole entry): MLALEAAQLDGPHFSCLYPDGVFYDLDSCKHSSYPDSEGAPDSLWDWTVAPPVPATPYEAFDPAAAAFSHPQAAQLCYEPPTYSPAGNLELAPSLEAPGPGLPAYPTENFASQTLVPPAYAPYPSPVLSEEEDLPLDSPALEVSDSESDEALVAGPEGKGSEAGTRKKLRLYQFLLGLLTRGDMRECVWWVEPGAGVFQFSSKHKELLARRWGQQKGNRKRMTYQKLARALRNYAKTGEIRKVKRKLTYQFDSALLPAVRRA
ETV1, sequence (P50549 whole entry): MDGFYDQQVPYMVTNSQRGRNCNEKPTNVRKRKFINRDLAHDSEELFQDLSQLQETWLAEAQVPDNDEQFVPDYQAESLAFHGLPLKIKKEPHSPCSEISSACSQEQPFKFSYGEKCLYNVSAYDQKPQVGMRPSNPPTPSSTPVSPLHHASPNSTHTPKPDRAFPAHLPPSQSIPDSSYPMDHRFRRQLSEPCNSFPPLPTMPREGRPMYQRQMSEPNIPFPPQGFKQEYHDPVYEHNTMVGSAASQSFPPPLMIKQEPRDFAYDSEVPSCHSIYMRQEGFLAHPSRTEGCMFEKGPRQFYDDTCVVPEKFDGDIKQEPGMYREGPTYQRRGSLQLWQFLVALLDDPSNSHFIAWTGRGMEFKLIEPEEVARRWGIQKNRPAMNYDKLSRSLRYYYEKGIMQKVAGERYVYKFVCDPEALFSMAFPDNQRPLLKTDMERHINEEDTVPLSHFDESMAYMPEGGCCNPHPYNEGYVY
CRX, sequence (O43186 whole entry): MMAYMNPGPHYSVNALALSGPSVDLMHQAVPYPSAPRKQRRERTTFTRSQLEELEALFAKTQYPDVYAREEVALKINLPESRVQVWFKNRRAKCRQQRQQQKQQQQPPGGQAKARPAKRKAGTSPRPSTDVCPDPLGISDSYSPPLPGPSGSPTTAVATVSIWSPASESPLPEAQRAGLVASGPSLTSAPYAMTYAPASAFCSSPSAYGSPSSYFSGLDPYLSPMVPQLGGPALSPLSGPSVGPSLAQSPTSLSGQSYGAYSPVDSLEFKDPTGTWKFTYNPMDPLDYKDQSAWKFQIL

CGGCTT: the binding signal with FLI1 was 1.17 fold enrichment (6-mer frequency, TF over GST control); with ELK1, 1.2 fold enrichment (6-mer frequency, TF over GST control); with GABPA, 1.12 fold enrichment (6-mer frequency, TF over GST control); with ERG, 1.19 fold enrichment (6-mer frequency, TF over GST control); with ELF1, 1.13 fold enrichment (6-mer frequency, TF over GST control); with EHF it was 1.13 fold enrichment (6-mer frequency, TF over GST control). The binding signal in the test with SPI1 is 1.17 fold enrichment (6-mer frequency, TF over GST control); with SPIB, 1.18 fold enrichment (6-mer frequency, TF over GST control); in the test with ELK3, 1.12 fold enrichment (6-mer frequency, TF over GST control); with FEV it was 1.14 fold enrichment (6-mer frequency, TF over GST control); with ETV5, 1.16 fold enrichment (6-mer frequency, TF over GST control); with HSF1, 1.35 fold enrichment (6-mer frequency, TF over GST control). Besides, the binding signal is 1.13 fold enrichment (6-mer frequency, TF over GST control) in the test with SPIC; 1.1 fold enrichment (6-mer frequency, TF over GST control) in the test with ELF4; 1.09 fold enrichment (6-mer frequency, TF over GST control) with ELK4; 1.27 fold enrichment (6-mer frequency, TF over GST control) with ETV2; 1.15 fold enrichment (6-mer frequency, TF over GST control) in the test with ELF3; 1.95 fold enrichment (6-mer frequency, TF over GST control) with CRX. For the same sequence, the binding signal with ETV1 was 1.2 fold enrichment (6-mer frequency, TF over GST control).
